This is a sample that favours compounds with a hit; in the whole collection about 12% have one here.
CHX counter – counter-screen for Shiga toxin inhibitors: cycloheximide protein synthesis inhibition | cell reporter, cycloheximide protein synthesis inhibition counterscreen | AID 2314 | 12% of 300,000 active | max response, %; in the data active = max response mostly above about 13%, no sharp cut-off; inactive = mostly below about 14%; also: read at 38.3 µM for the half of the compounds with a filed dose; 0% is about no effect
Shiga inhibitor – inhibitors of Shiga toxin in Vero cells; AID 2315; inhibition, % at 38.7 µM; 9.2% of 290,000 active; Vero cells, Shiga toxin protein synthesis inhibition reporter; in the data active = inhibition mostly above about 28%, no sharp cut-off; inactive = mostly below about 43%; also: 0% is about no effect
LASV entry inh – inhibitors of Lassa virus binding or cell entry; Lassa virus pseudotype entry inhibition, cell reporter; 1.2% of 300,000 active; AID 540256; Potency, µM (series often up to 37.9 µM), for inactives: at the top dose activity change, negative = inhibition, most hits filed as inhibitors; calls by dose curve; tested in HEK293 cells; also: potency is read from the fitted curve at half-maximal effect; % is scaled to controls: 0 for no effect and ±100 for the full control effect; nearly all actives have a fitted effect of over 50% in size
MARV entry inh – inhibitors of Marburg virus binding or cell entry; Marburg virus pseudotyped entry inhibition, cell reporter; 1.8% of 300,000 active; Potency, µM (highest dose often 37.8 µM), without a hit: top-dose activity change, negative = inhibition, actives largely listed as inhibitors; calls by dose curve; tested in HEK293 cells; also: potency is read from the fitted curve at half-maximal effect; % is scaled to controls: 0 for no effect and ±100 for the full control effect
* = called active by the depositor; ? = inconclusive; nt = no result given; [ ] = another dose, or the depositor's remark.

SMILES | CHX counter | Shiga inhibitor | LASV entry inh | MARV entry inh
CCN(CC)S(=O)(=O)c1ccc(C)c(N=C=S)c1 | -2 | 12 | ? | ?
COC(=O)C(C)n1cnc2c(nnn2-c2ccccc2)c1=O (stereo not given) | -3 | 16 | nt | nt
COc1ccc(/C(C)=N/Nc2ccccc2Cl)c(O)c1 | 37* | 48* | ? | ?
COc1cccc(-c2nc(-c3ccc(NC(=O)Cc4ccccc4OC)cc3)no2)c1 | 22* | 43* | -9% | -4%
Cc1ccc(C)c(N2CCN(C(=O)COc3cc(=O)n(C)c4ccccc34)CC2)c1 | 16 | 6 | 18µM* | -24%
COc1ccc(-c2ccc(OC)c(C3C4C=CCCC4(C)C(=O)N3Cc3ccccc3)c2)cc1OC (stereo not given) | 18 | 22 | nt | nt
O=C(Nc1ccc(N2CCN(C(=O)c3ccccc3)CC2)c(Cl)c1)c1ccco1 | -3 | -9 | ? | ?
CCCCCC(=O)NC(=S)Nc1ccc(NC(=O)c2ccco2)cc1 | -1 | 10 | -5% | 4%[46.1 µM]
Cc1cc(Oc2ccc(-c3ccccc3)cc2)nc(N2CCOCC2)n1 | -5 | -16 | 4µM* | 11µM*
COc1ccccc1C(=O)NC(=O)Nc1cccc(Cl)c1 | 49* | 130* | nt | nt
CNCCCOc1cc(C)cc(C)c1C | -2 | -12 | -6%[46.1 µM] | ?
COC(=O)c1scc(C)c1NC(=O)c1ccccc1F | 16 | 14 | nt | nt
O=C(COC(=O)Cc1cccc(C(F)(F)F)c1)Nc1ccc2c(c1)OCCO2 | -2 | -4 | 4% | 5%
COc1ccccc1NC(=O)C(=O)Nc1ccccn1 | 76* | 94* | ? | ?
CS(=O)(=O)c1ccc2nc(NC(=O)c3cc([N+](=O)[O-])cc([N+](=O)[O-])c3)sc2c1 | -3 | nt | nt | nt
C=CCN=C1NC(c2cccc(C(F)(F)F)c2)C(C(=O)OC)=C(C)N1CC (stereo not given) | nt | nt | nt | 12%[14.2 µM]
COc1ccc(-c2cc(C(=O)c3c(N)n(C)c(=O)n(C)c3=O)c3ccccc3n2)cc1 | 18* | 4 | nt | nt
CCN1C[C@@]2(COC)CCC(OC)[C@]34C5C[C@]6(O)[C@@H](OC)C[C@](OC(C)=O)(C([C@H](OC)C23)[C@H]14)C5[C@H]6OC(=O)c1ccc(OC)cc1 (stereo not given in full) | 21* | 23* | nt | nt
COc1ccc(-c2nnc(N(C)C(=O)c3ccno3)s2)cc1 | 26* | 60* | 1% | -6%
O=S(=O)(NCc1nc2cccnc2n1Cc1ccc(F)cc1)c1ccc2c(c1)CCCC2 | nt | nt | 15%[46.1 µM] | nt
Cc1ccc(OCCCCNC2CCCCC2)c(C)c1 | 7 | -4 | ? | 7.3µM*
COc1ncccc1-c1nnn(-c2ccc(F)cc2)n1 | 54* | 71* | nt | nt
CCC(C)(C)NC(=S)Nc1ccc(-c2nc3ccc(C)cc3s2)cc1 | 44* | 82* | ? | ?
Cc1ccc(NC(=O)C2CCC(CNS(=O)(=O)c3cccs3)CC2)cc1C (stereo not given) | nt | nt | -3%[46.1 µM] | nt
COCCNC(C(=O)Nc1ccc([N+](=O)[O-])cc1Br)c1ccccc1 (stereo not given) | 1 | -3 | -5% | -9%
SMILES | CHX counter | Shiga inhibitor | LASV entry inh | MARV entry inh
O=C(Nc1nc2ccccc2[nH]1)C1CCC1 | 42* | 108* | nt | ?
COc1ccc(NC(=O)CSC2=Nc3ccccc3C3=NC(CC(=O)NCCc4ccccc4)C(=O)N23)cc1 (stereo not given) | nt | nt | 13%[46.1 µM] | nt
CS(=O)(=O)c1ncc(Cl)c(C(=O)Nc2ccc3ccccc3c2)n1 | 1 | -4 | ? | 8.9µM*
Cc1cc(OCC(=O)Nc2sc3c(c2C(N)=O)CCCC3)ccc1C(C)C | nt | nt | -2%[46.1 µM] | nt
COc1ccccc1/C=C/c1nc(C#N)c(N2CCN(C)CC2)o1 | nt | nt | -28%[46.1 µM] | 0%[46.1 µM]
O=C(Nc1ncc(Cc2cccc(C(F)(F)F)c2)s1)C1CCCO1 (stereo not given) | 34* | 35* | nt | nt
CC(=O)Nc1ccc(NC(=O)CC(NC(=O)c2ccccc2)c2ccccc2)cc1 (stereo not given) | 4 | -4 | nt | nt
Cc1cccc(N2CCN(C(=O)CNC(=O)c3ccccc3)CC2)c1C | 33* | 63* | -13% | -19%[46.1 µM]
COc1ccccc1CC(=O)Nc1ccc(-c2noc(COc3ccc(Br)cc3)n2)cc1 | 3 | -14 | ? | ?
O=C(NCc1ccccn1)c1cc(-c2ccccc2)on1 | 36* | 141* | ? | ?
O=c1ccn(-c2cccc(C(F)(F)F)c2)nc1-c1ccn(-c2cccc(Cl)c2)n1 | -1 | 26 | -24% | -17%
CCc1ccc(NC(=O)CC2C(=O)N(c3ccccc3)C(=O)N2C(C)C)cc1 (stereo not given) | nt | nt | -3%[46.1 µM] | nt
Cc1ccc(/C(N)=N/OC(=O)c2cccs2)cc1 | 39* | 37* | ? | ?
CCCCc1nc(N2CCN(C(=O)c3ccco3)CC2)c(C#N)c2c1CCCC2 | 21* | 63* | nt | nt
C=COC[C@H]1CN2[C@H](c3ccc(Br)cc3)[C@H](C)CC[C@H]2C(=O)O1 | nt | nt | nt | -1%[14.2 µM]
Cc1ccc(N/N=C(\C#N)C(=N)N2CCCCC2)cc1 | 46* | 82* | -24%[46.1 µM] | ?
COc1ccc(C)c2sc(N3CCN(C(=O)c4ccco4)CC3)nc12 | nt | nt | 17%[46.1 µM] | nt
CCN1C(=S)N[C@@H](CCc2ccccc2)C(C(=O)OC)=C1C | -1 | -4 | nt | nt
COCCN(Cc1cc2ccc(C)cc2n2nnnc12)Cc1nnnn1C(C)(C)C | -6 | -1 | -4% | ?
CC1CCCN(c2ncnc3c2cnn3-c2ccccc2)C1 (stereo not given) | 20* | 50 | nt | nt
C=CCc1c(C)nc2c(-c3ccccc3)cnn2c1N1CCOCC1 | 58* | 84* | 6%[46.1 µM] | ?
COc1cc2c(cc1NC(=O)C(C)NCc1ccccc1)oc1ccccc12 (stereo not given) | 64* | 76* | 20% | ?
COc1cc2c(cc1NC(=O)COC(=O)[C@@H](NS(=O)(=O)c1ccccc1)C(C)C)oc1ccccc12 | 11* | 56* | -18% | ?
COc1cccc(N2C(C(C)=O)=NN(c3ccccc3)C2c2ccc(N3CCOCC3)cc2)c1 (stereo not given) | 64* | 69* | ? | ?
COC(=O)C1=C(C)N(CCC(C)O)C(=O)N(C(C)=O)C1c1ccccc1 (stereo not given) | nt | nt | ? | 5%[14.2 µM]
CC(C)(C)c1ccc(N=C2SCC(=O)N2Cc2cccs2)cc1 | 47* | 50* | -7% | ?

Compound activity deposited in PubChem BioAssay by National Center for Advancing Translational Sciences (NCATS).
